Source: PubChem BioAssay AID1964107 (National Center for Advancing Translational Sciences (NCATS), 2024)
In all, about 31,000 compounds went through this assay and about 360 (1.2%) were called active. Another 8% or so got no clear call; they are omitted. The sample holds actives, similar compounds and a random draw of the others, so the mix is not that of the screen. Unmarked numbers belong to inactive results. Calls come from the whole dose curve.

Target: Polyprotein P1234 (Chikungunya virus (strain S27-African prototype)) (UniProt Q8JUX6)
Sequence (Q8JUX6 whole entry, looked up): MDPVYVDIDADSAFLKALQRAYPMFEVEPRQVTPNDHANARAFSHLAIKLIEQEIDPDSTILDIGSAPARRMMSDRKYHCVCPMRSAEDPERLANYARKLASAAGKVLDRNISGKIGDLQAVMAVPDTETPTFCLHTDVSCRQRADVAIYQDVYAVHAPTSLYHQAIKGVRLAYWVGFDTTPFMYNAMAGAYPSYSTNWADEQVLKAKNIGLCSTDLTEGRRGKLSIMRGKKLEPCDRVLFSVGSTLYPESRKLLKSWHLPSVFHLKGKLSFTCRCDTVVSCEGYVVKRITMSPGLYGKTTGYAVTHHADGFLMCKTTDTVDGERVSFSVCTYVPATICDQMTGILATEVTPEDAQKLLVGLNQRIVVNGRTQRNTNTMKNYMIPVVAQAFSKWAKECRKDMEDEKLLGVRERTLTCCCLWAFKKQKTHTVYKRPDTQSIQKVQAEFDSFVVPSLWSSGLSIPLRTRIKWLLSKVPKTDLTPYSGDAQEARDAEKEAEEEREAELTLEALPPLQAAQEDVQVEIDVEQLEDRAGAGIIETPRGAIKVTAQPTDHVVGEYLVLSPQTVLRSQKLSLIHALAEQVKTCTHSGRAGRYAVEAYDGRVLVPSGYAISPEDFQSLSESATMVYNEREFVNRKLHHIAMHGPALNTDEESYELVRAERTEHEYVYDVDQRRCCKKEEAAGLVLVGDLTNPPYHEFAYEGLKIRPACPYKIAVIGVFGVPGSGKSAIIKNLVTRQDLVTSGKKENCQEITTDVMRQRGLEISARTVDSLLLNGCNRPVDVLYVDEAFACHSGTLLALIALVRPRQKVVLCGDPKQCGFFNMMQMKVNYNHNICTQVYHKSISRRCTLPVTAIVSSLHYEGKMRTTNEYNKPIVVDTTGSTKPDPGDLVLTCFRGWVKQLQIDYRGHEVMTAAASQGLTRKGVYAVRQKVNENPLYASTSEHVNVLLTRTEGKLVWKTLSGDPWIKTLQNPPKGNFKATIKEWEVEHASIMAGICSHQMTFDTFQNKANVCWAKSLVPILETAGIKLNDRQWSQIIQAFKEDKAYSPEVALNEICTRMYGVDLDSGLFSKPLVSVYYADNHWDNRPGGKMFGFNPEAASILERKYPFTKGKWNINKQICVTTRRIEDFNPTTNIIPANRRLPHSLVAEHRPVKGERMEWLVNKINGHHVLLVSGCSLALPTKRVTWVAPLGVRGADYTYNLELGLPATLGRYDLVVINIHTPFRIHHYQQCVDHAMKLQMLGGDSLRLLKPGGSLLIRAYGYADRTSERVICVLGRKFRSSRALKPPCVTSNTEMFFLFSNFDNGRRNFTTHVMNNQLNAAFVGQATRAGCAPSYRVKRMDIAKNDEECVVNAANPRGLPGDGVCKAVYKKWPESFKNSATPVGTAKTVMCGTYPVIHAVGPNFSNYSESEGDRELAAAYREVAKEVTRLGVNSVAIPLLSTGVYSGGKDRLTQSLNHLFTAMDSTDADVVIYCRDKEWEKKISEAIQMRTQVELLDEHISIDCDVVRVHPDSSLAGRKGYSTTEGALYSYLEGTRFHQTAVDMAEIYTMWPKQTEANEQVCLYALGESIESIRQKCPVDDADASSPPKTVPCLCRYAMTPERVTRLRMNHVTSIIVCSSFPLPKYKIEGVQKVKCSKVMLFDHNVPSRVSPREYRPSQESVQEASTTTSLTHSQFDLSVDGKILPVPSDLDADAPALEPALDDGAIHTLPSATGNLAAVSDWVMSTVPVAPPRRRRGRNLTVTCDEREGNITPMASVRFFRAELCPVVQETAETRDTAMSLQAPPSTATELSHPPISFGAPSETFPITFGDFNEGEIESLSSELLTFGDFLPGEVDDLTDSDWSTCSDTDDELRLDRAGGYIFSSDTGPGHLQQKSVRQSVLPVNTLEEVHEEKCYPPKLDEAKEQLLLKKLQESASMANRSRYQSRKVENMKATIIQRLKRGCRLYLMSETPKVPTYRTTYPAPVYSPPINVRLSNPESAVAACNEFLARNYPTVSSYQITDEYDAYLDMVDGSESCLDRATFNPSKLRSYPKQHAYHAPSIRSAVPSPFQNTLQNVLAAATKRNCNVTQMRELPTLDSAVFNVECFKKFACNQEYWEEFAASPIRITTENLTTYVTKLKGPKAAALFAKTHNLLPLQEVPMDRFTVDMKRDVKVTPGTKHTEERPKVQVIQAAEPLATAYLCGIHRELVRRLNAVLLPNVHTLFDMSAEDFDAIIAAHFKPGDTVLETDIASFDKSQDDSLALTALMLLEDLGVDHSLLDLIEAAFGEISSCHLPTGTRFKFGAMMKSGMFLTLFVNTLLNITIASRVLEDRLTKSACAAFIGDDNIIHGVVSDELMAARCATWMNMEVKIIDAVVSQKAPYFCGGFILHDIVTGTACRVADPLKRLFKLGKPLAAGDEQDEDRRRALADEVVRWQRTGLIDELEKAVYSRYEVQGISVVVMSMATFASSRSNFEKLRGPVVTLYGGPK
Experiment: Primary qHTS for inhibitors of NSP2Pro chikungunya virus (CHIKV); note: nearly all actives have a fitted effect of over 60% in size
Conditions: FRET peptide cleavage, fluorescence 1 h; series mostly up to 24.9 µM; activity change, negative = inhibition: at the top concentration
From the text: PI: Natalia J. Martinez Ph.D. National Center for Advancing Translational Sciences (NCATS), National Institute of Health (NIH), Rockville, Maryland Chikungunya virus (CHIKV) is a mosquito-borne RNA virus that has emerged as one of the most important global arboviral threats in the last decade. Although the first CHIKV vaccine has recently been FDA approved for use in healthy adults at increased risk, to date, there are no available antiviral drugs for CHIKV infection. CHIKV nsP2 protease plays a crucial role in the processing of the viral polypeptide precursor to release enzymes required for viral replication, thus making it a promising drug target for antiviral discovery. Here, we established a high-throughput pipeline to identify small molecule inhibitors of nsP2 proteolytic activity. The pipeline is composed of a suite of 1,536-well in vitro assays to support quantitative high-throughput (qHTS) screening campaigns. Specifically, we developed a fluorescence resonance energy transfer (FRET)-based assay using a fluorogenic peptide substrate encompassing an endogenous cleavage site and purified recombinant protease domain (nsP2pro). Using this assay, we interrogated ~37,000 small molecules, including those in drug repurposing libraries as well as chemically diverse and medicinal chemistry-friendly compounds. Hits were selected for follow-up validation against full-length nsP2 and an additional peptide. FRET-based 1,536-well assays for papain, hepatitis C virus NS3-4A, and human furin proteases were implemented to characterize compound selectivity. […] Novel compounds were identified to be potential nsP2 inhibitors and molecular docking analyses were performed to explain the binding mode of selected hits. In vitro antiviral activity was evaluated for a subset of compounds using a high-throughput CHIKV infection assay. To our knowledge, the pipeline presented here is unprecedented for CHIKV antiviral discovery research.
PROTOCOL TABLE (as described by Inglese J, Shamu CE and Guy RK. 2007) SEQUENCE No. (e.g., 1, 2, 3, etc.); […] (e.g., Cells, Incubation, Reagent, etc.); VALUE; DESCRIPTION. 1; Control / Compound; 20 nL; Echo 655 acoustic dispenser, Greiner 1536-well solid bottom black plate. 2; Enzyme; 4 uL; BioRAPTR FRD liquid dispenser (Beckman Coulter). 3; Incubation; 15 min; room temperature. 4; Reagent; 4 uL; 2.5 uM Peptide 2 substrate. 5; Incubation; 1 hr; room temperature. 6; Detection; Fluorescence; WiewLux microplate reader (PerkinElmer), 525 nm excitation, 598/25 nm emission. NOTES (numbers refer to sequence numbers above). 1. Briefly, 20 nL DMSO, positive control ZnAc (20nM final concentration), and test compounds were transferred into a 1,536-well solid bottom black plate (789176-F, Greiner One) via Echo 655 acoustic dispenser (Beckman Coulter). For primary screens, compounds were tested at 7 concentrations, 1:3 dilution points ranging from 25 uM to 34 nM. Follow-up confirmatory screens were carried out at 11 concentrations, 1:3 dilution points from 25 uM to 0.42 nM. 2. Four uL nsP2pro enzyme mix (150 nM final concentration) in 10 mM Tris-HCl pH 8.0 with 0.01% Tween 20 assay buffer was dispensed into the plate using a BioRAPTR FRD liquid dispenser (Beckman Coulter). 3. The plate was incubated at room temperature (protected from light) for 15 min 4. Four microliter of peptide 2 substrate (2.5 uM final concentration) in assay buffer was added to the plate. 5. After 1 hour, plates were immediately read on a ViewLux high-throughput CCD imager (Exposure = 10 sec, Gain = High, Speed = Slow, Binning = 2X). The above assay was also incorporated in the NCATS HTS facility41, which allowed for robotic liquid and compound dispensing, microplate handling, and fluorescence reading.. REFERENCE: Inglese J, Shamu CE and Guy RK, Reporting data from high throughput screening of small molecule libraries, Nature Chemical Biology, 2007, 3(8): 438-441. doi.org/10.1038/nchembio0807-438.
% is set by controls: 0 for no effect and ±100 for the full control effect; potency is the fitted concentration of half-maximal effect.

Row | SMILES | activity change, negative = inhibition | outcome | Potency
1 | Cc1cnc(C(=O)N[C@H]2CCCCC/C=C\[C@@H]3C[C@@]3(C(=O)NS(=O)(=O)C3CC3)NC(=O)[C@@H]3C[C@@H](Oc4nc5ccccc5c5ccccc45)CN3C2=O)cn1 | – | inactive | –
2 | COc1cccc(CNc2ccc(S(=O)(=O)Nc3cc(C)on3)cc2)c1O | – | inactive | –
3 | NC(=O)c1noc([C@H](CCCC2CCCCC2)CC(=O)NO)n1 | -15.7% (inactive) | – | –
4 | COc1ccc(Cc2ncc3c(n2)CN(C(=O)c2ccc(OC)c(O)c2)C3)cc1 | 4.72% (inactive) | – | –
5 | O=C(Nc1ccccc1-c1cn2c(CN3CCNCC3)csc2n1)c1ccc2ccccc2n1 | 17.2% (inactive) | – | –
6 | CCN(CC)c1cc(CCC(=O)NCc2cc(F)ccc2F)ccn1 | – | inactive | –
7 | CNC(=O)[C@@H]1C[C@@H](O)CN1C1CCN(C(=O)C2(c3ccccc3)CC2)CC1 | -7.73% (inactive) | – | –
8 | Cc1cnn(CCC(=O)N2CCC3(CCNCC3)CC2)c1 | -10.6% (inactive) | – | –
9 | O=[S+]([O-])(c1ccc2c(c1)OCCO2)N1CCN([S+](=O)([O-])c2c(Cl)cc(Cl)cc2Br)CC1 | -5.69% (inactive) | – | –
10 | Cc1ccccc1[C@@H](C(=O)NC1CCCCC1)N(C(=O)Cn1ccnc1C)c1cccc(F)c1 | 4.93% (inactive) | – | –
11 | CC1=C(C(=O)N2CCN(c3cccc(C(F)(F)F)c3)CC2)C2(CCCCC2)OC1=O | -21.5% (inactive) | – | –
12 | Cc1ccc(N2CCN(C(=O)CCc3c(C)nc4c(c3C)c(=O)n(C)c(=O)n4C)CC2)c(C)c1 | -6.64% (inactive) | – | –
13 | O=S(=O)(NCCc1noc(-c2ccccc2)n1)c1ccc2c(c1)OCCO2 | -3.1% (inactive) | – | –
14 | Cc1ccc(NC(=O)CCCn2c(=O)c3cccn3c3ccccc32)cc1Cl | -22% (inactive) | – | –
15 | CCc1noc(-c2cn(C3CCN(C(=O)C4(c5ccccc5)CC4)C3)nn2)n1 (stereo not given) | – | inactive | –
16 | CCC(=O)N1N=C(c2ccc(OC)cc2)CC1c1cn(-c2ccccc2)nc1-c1cccs1 (stereo not given) | -18.6% (inactive) | – | –
17 | COc1cccc(CNCCSc2nnnn2C)c1OCc1ccccc1Cl | -28.7% (inactive) | – | –
18 | COc1cccc(-n2ccn(CC(=O)NCc3ccc(C)cc3)c(=O)c2=O)c1 | -14.9% (inactive) | – | –
19 | Cc1ccc(Cl)cc1NC(=O)/C(C#N)=C\c1cn(Cc2ccc(F)cc2)c2ccccc12 | -21.6% (inactive) | – | –
20 | COc1ccc(NC(=O)Cn2c(=O)n(CCC(C)C)c(=O)c3cccnc32)cc1Cl | -5.33% (inactive) | – | –
21 | N#Cc1cc(-c2nc(Nc3ccc(F)c(F)c3)c3ccccc3n2)ccn1 | – | inactive | –
22 | O=C(NCC(c1ccco1)S(=O)(=O)c1cccs1)c1ccc(F)cc1 (stereo not given) | -9.32% (inactive) | – | –
23 | Cc1cc(-c2ccc(C)c(S(=O)(=O)N3c4ccccc4CC3C)c2)on1 (stereo not given) | -5.69% (inactive) | – | –

Row | SMILES | activity change, negative = inhibition | outcome | Potency
24 | Cc1cnc(C2CCC2)n1C1CCN(C(=O)CCC2CCCC2)CC1 | -1.69% (inactive) | – | –
25 | COC(=O)c1ccccc1NC(=O)c1ccc(COc2ccccc2Cl)o1 | -24.7% (inactive) | – | –
26 | O=C(CSc1nccn1Cc1ccc(Cl)cc1)NCc1ccccc1 | -0.86% (inactive) | – | –
27 | COc1ccccc1N1CCN(c2ccc(=O)n(CC(=O)NCc3ccc(OC(C)C)cc3)n2)CC1 | -12.8% (inactive) | – | –
28 | N#Cc1ccc(NCCNCC(=O)N2CCCC2C#N)nc1 (stereo not given) | -15.9% (inactive) | – | –
29 | Cn1nnnc1Sc1ncnc2scc(-c3ccccc3[N+](=O)[O-])c12 | -0.0419% (inactive) | – | –
30 | Cc1ccc(Cl)cc1NC(=O)C1CCCN(c2cnccn2)C1 (stereo not given) | -12.4% (inactive) | – | –
31 | O=C(Nc1cc(C(F)(F)F)ccc1Cl)c1ccc2c(c1)CCN2S(=O)(=O)c1ccccc1 | -9.56% (inactive) | – | –
32 | C=CC1C(OC2OC(CO)C(O)C(O)C2O)OC=C(C(=O)OC)C1CC1CC(=O)CC(CCc2ccc(O)cc2)O1 (stereo not given) | 7.34% [at 10 µM] (inactive) | – | –
33 | Cc1ccc(C2CCN(C(=O)c3cnn(-c4ccccc4Cl)c3C3CCN(C(=O)OC(C)(C)C)CC3)C2)cc1 (stereo not given) | -9.46% (inactive) | – | –
34 | COc1cc(OC)c(NC(=O)c2ccc(Cc3cc4c(cc3C)C(C)(C)CCC4(C)C)o2)c(OC)c1 | – | – | 11.1 µM (active)
35 | O=C(C1CCCC1)N1CC2(CCCN(Cc3ccccn3)C2)Cc2ccccc21 (stereo not given) | – | inactive | –
36 | CCOc1ccc(CCNC(=O)c2c(C)oc3ncn(C)c(=O)c23)cc1 | -10.1% (inactive) | – | –
37 | CC1(C)[C@H](Cc2cc(-c3ccccc3)on2)C[C@@H]1NCC1CC1 | – | inactive [at 39.2 µM] | –
38 | COc1ccc(C2=Nn3c(nnc3-c3ccccc3O)SC2)cc1 | 2.77% (inactive) | – | –
39 | C[C@H]1CC[C@@H]2N(C1)C[C@@H]1[C@H]([C@@H](O)[C@H](O)[C@]3(O)[C@H]1C[C@@]14OC5(O)[C@@H](C[C@@H](O)[C@@H]31)[C@]4(C)CC[C@@H]5O)[C@]2(C)O | 9.38% [at 10 µM] | – | –
40 | CCOc1ccc(NC(=O)Cn2c(C)ccc(C#N)c2=O)cc1 | 1.17% (inactive) | – | –
41 | COCCCN1CCC(NC(=O)c2cc(Cl)c(N)c3c2OCC3)CC1 | -1.5% (inactive) | – | –
42 | COc1cc(OC)c(C(CC(=O)N2CC(C)CC(C)C2)c2ccc3c(c2)OCO3)c(OC)c1 (stereo not given) | -1.01% [at 39.2 µM] | – | –
43 | FC(F)(F)c1cccc(N2CCN(C(=S)Nc3ccncc3)CC2)c1 | 0.924% (inactive) | – | –
44 | CCC(CC)[C@H](NC(C)=O)[C@@H]1[C@H](O)[C@@H](C(=O)O)C[C@H]1N=C(N)N | -4.24% [at 0.199 µM] | – | –
45 | NC(=O)CN1CC2(CCC1=O)CCN(C[C@@H](O)CO)CC2 | -3.19% (inactive) | – | –
